Among the data in ChEMBL document CHEMBL4513216, “Probing the Open Global Health Chemical Diversity Library for Multistage-Active Starting Points for Next-Generation Antimalarials” (ACS Infect Dis, 2020) are INHIBITION values, retold here.

SMILES strings stand for the structures. Out of some 69,000 compounds screened, about 8,600 (12%) showed an effect of 50% or more. The full list was thinned out, with strong results kept by preference.

For this test, the system named is Plasmodium berghei. The experiment in a line: Screen against P. berghei liver stage (PbLuc), transformed with Luciferase, at 10uM. It is filed as functional, HepG2. As to conditions: tested at 10 uM.
With `COCC(=O)N1CC[C@@H]2O[C@@H](COCc3csc(C)n3)CC[C@@H]21`, the INHIBITION is 27.3%.
To `O=C(Nc1cccc(CN2CCOC2=O)c1)N1CCCCCC1` belongs -4.12%; to `Cc1cc2cc(CNC3CCN(CC4CCOC4)CC3)oc2cc1C` (centres undefined), 48.5%.
Under `COCc1cccc(CNc2cnn(C(C)(C)C)c(=O)c2Cl)c1` stands 70.6%; under `CN1CC(=O)N(c2cccnc2)Cc2c(NC3CC3)ncnc21`, 41.6%; under `CN(C)c1nc(N)nc(CN2CCCC2c2ccsc2)n1` (centres undefined), 25.5%.
Under `COc1c(C2CCCN2C(=O)c2cccc(C)n2)c(C)nn1C` (centres undefined) stands 1.78%; under `CCc1ocnc1C(=O)N1CCCC1c1noc(C(C)C)n1` (centres undefined), 11.7%; under `Cc1nnsc1CN1C[C@H]2CC[C@@H](C1)N(Cc1c(C)noc1C)C2=O`, -42.9%.
As to `O=C(CCn1ccc2ccccc21)N1CCC(Nc2cccnc2)CC1`, the INHIBITION amounted to -22.4%.
`CS(=O)(=O)N1C[C@H]2CCCN(Cc3cccs3)[C@H]2C1`: the INHIBITION came to 24.6%.
Under `CN(C)C(=O)CN1CCC(c2cncc(-c3cccc(Cl)c3)n2)CC1` stands 0.301%; under `COCc1ccccc1C(=O)N1CCCC(c2cc(C)[nH]n2)C1` (centres undefined), 40.9%; under `CN(C)CCN(CC1CCCO1)S(=O)(=O)NCc1ccccc1` (centres undefined), 19.4%.
For the molecule `NC(=O)C1Cn2ccnc2C2(CCN(C(=O)NC3CCCC3)CC2)O1` (centres undefined), the INHIBITION is given as 0.453%.
To `O=C1CN(c2ccc(CNC(=O)NCCO)cc2)CCN1` belongs 52.5%; to `Cc1cc(NC2CCCN(Cc3ccc(F)cc3)C2)n2nc(C)cc2n1` (centres undefined), 67.3%.
To `CNc1nc(CNC(=O)Nc2cccc(C(C)OC)c2)cs1` (centres undefined) belongs 13.957%.
On to `COc1ccc(NC(=O)N(C)Cc2ccsc2)cn1`, for which the INHIBITION is 17.4%.
As to `Cc1cccc(NC2CCN(C(=O)Nc3cc(C)on3)CC2)n1`, the INHIBITION is 37.2%.
With `COc1cccc(CN(Cc2ccco2)Cc2[nH]cnc2C)c1`, the INHIBITION came out at 87.7%.
Under `Cc1cc(C)c(S(=O)(=O)Nc2c(C)nc(N(C)C)nc2C)cc1C` stands 4.12%; under `Cn1nc(C(=O)NCCc2ccc(OC3CCCC3)cc2)ccc1=O`, 35.5%.
Under `CNc1cc2c(nn1)CCN(C(=O)c1ccc(-n3cccn3)nc1)C2` stands 35.7%.
Under `CSCC(C)N(C)S(=O)(=O)c1ccc(Cl)cc1C#N` (centres undefined) stands 50.8%.
In the case of `O=C([C@@H]1CC[C@@H]2[C@@H](CCN2c2ccncn2)O1)N1CCCCO1`, the INHIBITION is recorded as 5.68%.
Under `CNC(=O)c1c(C)cccc1NCc1noc(C2CC2)n1` stands 74%.
For `Cc1nn(C)c(C)c1C1SCC(=O)Nc2c1c(O)nn2C(C)C` (centres undefined), the INHIBITION is given as 52.5%.
With `CN1CC(C(=O)NC2(c3ccc(Cl)cc3)CCOCC2)CC1=O` (centres undefined), the INHIBITION is given as 8.31%.
Under `Cc1nc(C)n(C2CCCN(C(=O)c3c[nH]c(C(C)C)n3)C2)n1` (centres undefined) stands 40.9%; under `O=C(O)c1ccc(CC2CCN(S(=O)(=O)N3CCOCC3)C2)cc1` (centres undefined), 32.5%.
To `Cc1ccc(-c2ccnc(N3CCC4(CC3)CNC(=O)C4)n2)c(C)n1` belongs 68.9%; to `CCc1noc(C)c1C(=O)NCC(c1ccc(C)cc1)N(C)C` (centres undefined), -25.4%.
Under `CC(=O)N(C)CC(=O)NCC1CCN(c2cc(Cl)ccc2C)C1` (centres undefined) stands -23.7%.
On to `CN(Cc1ccc(F)cc1)S(=O)(=O)N1CCOCC1`, for which the INHIBITION was found to be -8.005%.
To `CC[C@@H]1N(Cc2ccc(F)cc2)CCC[C@]12CCC(=O)N2C` belongs 21.1%.
Take `Cc1cc(C)nc(NC2CCN(CCOC(C)C)CC2)n1`: the INHIBITION amounted to 43.9%.
Under `O=C(c1ccncn1)N1C[C@H]2CCC[C@@]2(COCC2CCOCC2)C1` stands 64.9%; under `COc1c(CNC2CCc3ccccc32)c(C(C)C)nn1C` (centres undefined), 11.2%.
For `CCn1cnnc1C1CCN(C(=O)CCCOc2ccccc2)CC1`, the INHIBITION amounted to 60.9%.
Under `CCOc1cc(C(=O)N2CCCC(n3nc(C)nc3C)C2)ccn1` (centres undefined) stands -11.9%; under `COc1nn(C)cc1C(=O)N1CCC(c2nnc(C(C)C)o2)CC1`, 37.5%.
Under `O=C(CN(CC(O)c1ccc(F)cc1)C1CC1)NC(C1CC1)C1CC1` (centres undefined) stands 45.7%.
To `CC(C)CC(=O)N1CCCC1c1nccnc1Nc1ncccn1` (centres undefined) belongs 32.3%; to `CN(C)CC(=O)N1CCN(CC(O)c2ccc(F)cc2)CC1` (centres undefined), -11.4%; to `O=C(CN1CCOC(CNc2cccnn2)C1)NCc1cccs1` (centres undefined), 36.55%.
Turning to `Cc1nnc(NC(=O)CCc2c(C)nn3cnnc3c2C)s1`, the INHIBITION is listed as 16.6%.
To `COc1ccc(CN)c(OC(F)F)c1` belongs 48.9%; to `Fc1ccc(CCN2CCC(c3nnc(-c4cccnc4)o3)CC2)cc1`, 35.3%; to `CC(Sc1nnnn1C1CCOCC1)C(=O)NC1CCCCC1` (centres undefined), 3.47%.
To `Cc1cc(CN2CCC(C3Nc4ccccc4S(=O)(=O)N3)CC2)oc1C` (centres undefined) belongs 32.8%; to `O=C(NC1CC1)C(c1ccccc1)N1CCn2c(nnc2C2CC2)C1` (centres undefined), 6.05%.
To `CCOc1ccc(C(=O)NC2CC2)cc1C` belongs 57%; to `Cc1nnn2c1COCC(CNC(=O)c1ccc[nH]1)C2` (centres undefined), 26.5%.
